The supplement of paper PMC3334620
The full ranking holds about 33,000 sequences; the median of “E-score (-0.5 to 0.5)” is about -8e-05, and the highest 2% start at about 0.23. The sample holds the highest values, similar sequences and a random draw of the others, so the mix is not that of the screen.

molecular target: T1, Nrg2 (UniProt P38082); assay: PBM E-score (8-mer binding enrichment) (E-score (-0.5 to 0.5)); higher = stronger / more preferred TF binding; conditions: protein concentration: 100 nM; construct: GST-full length
T1 sequence: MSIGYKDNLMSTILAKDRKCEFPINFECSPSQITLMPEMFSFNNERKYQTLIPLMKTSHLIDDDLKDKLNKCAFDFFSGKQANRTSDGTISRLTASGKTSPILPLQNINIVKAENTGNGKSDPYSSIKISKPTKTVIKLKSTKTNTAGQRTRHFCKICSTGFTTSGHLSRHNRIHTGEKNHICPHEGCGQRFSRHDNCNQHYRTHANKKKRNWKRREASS
Experimental: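 Universal 'all 10-mer' protein binding microarrays (Agilent AMADID 015681) probed with GST-tagged S. cerevisiae TFs (full-length or DBD) made by in vitro transcription/translation (PURExpress), about 100-200 nM. Bound TF was detected with fluorescent anti-GST. Each ungapped 8-mer (which stands for itself and its reverse complement) is scored by the PBM enrichment score (E-score), a modified Wilcoxon-Mann-Whitney statistic from -0.5 to +0.5, computed with the Universal PBM Analysis Suite. Scale: above 0.35 generally sequence-specific binding.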

Row | Sequence | PBM E-score
1 | CAGGTAGC | -0.212
2 | CCTCGTAC | 0.0199
3 | ATGGGTAG | -0.13
4 | CCTATCGC | -0.134
5 | AAAATGCG | 0.0104
6 | GCATAGTA | 0.23
7 | GAATTATA | 0.0673
8 | CTGCGCGA | -0.0667
9 | CTCTCTTA | -0.0805
10 | CTCCCAAC | -0.0556
11 | ACCGCCAC | -0.117
12 | CGCAAGGC | 0.203
13 | AAATTGTT | 0.0684
14 | CCAATACG | -0.165
15 | AACTCAAG | -0.0395
16 | GAGGGCCC | 0.151
17 | AAACCGCG | 0.266
18 | ATCAATTG | 0.15
19 | AGTATACG | 0.0367
20 | CCAACACG | 0.0552
21 | ATTACAGC | -0.18
22 | CGCCTAGC | -0.315
23 | CTTGATTC | 0.0772
24 | ATATCCGG | 0.0451
25 | CTATTCGC | 0.0444

Row | Sequence | PBM E-score
26 | GCTGAAGA | -0.0685
27 | TTAAATAA | 0.186
28 | CCCGCCAC | 0.269
29 | AGCGTCGC | -0.0577
30 | CCCTGAAG | 0.208
31 | ACCCCCTA | -0.391
32 | GACTGAAA | 0.0848
33 | GACAGTGC | 0.0298
34 | CTATATTA | 0.229
35 | CGGCCTTA | 0.0601
36 | CATACCTA | -0.0293
37 | ATTATCGG | -0.142
38 | GAATATGA | -0.0524
39 | GCAACCTA | 0.0294
40 | AGCATGCA | 0.00231
41 | CGAGGGTA | 0.0487
42 | AAGCTATC | 0.153
43 | ATATACAC | 0.081
44 | GAAGAACA | 0.155
45 | AAAACCAT | 0.137
46 | CTCTGCAG | -0.0279
47 | AAATTCGC | 0.234
48 | GGCGCGAC | 0.149
49 | AGCTCTGA | -0.199
50 | CATTCGTA | -0.0996

Row | Sequence | PBM E-score
51 | ATGGACCC | 0.206
52 | AGAGCTGA | 0.00384
53 | AATAAAGG | -0.0433
54 | CACTGAAA | 0.0555
55 | CCAAGAGA | -0.14
56 | GGACCCTA | 0.305
57 | ACCTTCTA | -0.0686
58 | CGCCGTGC | 0.0708
59 | CGGCCGCA | 0.0157
60 | ATGCAAGC | 0.0922
61 | GATTAAAA | 0.157
62 | CTCATCAG | 0.247
63 | ATCTTTGC | 0.133
64 | AGCGATCG | 0.24
65 | AACTTATT | 0.256
66 | CATATAAG | 0.0579
67 | CAAATATC | 0.256
68 | AACCCCAT | 0.07
69 | ATCAGTAA | 0.0691
70 | AAATATAC | 0.0852
71 | AATATATA | 0.0908
72 | GCTCAAGC | -0.0931
73 | ATATAAAT | 0.252
74 | CTCGCGAC | 0.192
75 | AAGATATC | 0.149

Row | Sequence | PBM E-score
76 | GGAACTCA | -0.0697
77 | ACCCTTGC | 0.268
78 | GGGTTTAA | 0.0664
79 | AGACCGTA | -0.242
80 | AATTTATA | 0.201
81 | GTGACAAC | 0.112
82 | ACCATCGC | 0.139
83 | CCCTGACC | 0.3
84 | GGCGGGAA | -0.11
85 | CTAGTCGA | -0.0659
86 | CGCGGGGA | 0.165
87 | AAGAAGGC | -0.197
88 | ACCTATAA | -0.112
89 | ACGCGAAA | 0.242
90 | ATCAAAAT | -0.0176
91 | ATGAGCTA | 0.069
92 | TGGGCCCA | 0.306
93 | ACTCGCCT | 0.063
94 | TCAATGCA | -0.183
95 | CCTCTTTC | -0.184
96 | AGGACAGA | 0.0623
97 | AGAACCGC | 0.0943
98 | ACCACAAT | -0.0522
99 | ATCTATGC | 0.117
100 | CTCGATTA | 0.251

Row | Sequence | PBM E-score
101 | AGAATGCT | 0.108
102 | GCGGCCCA | -0.0651
103 | CAGGGTAG | 0.303
104 | TGAATTAA | 0.273
105 | CCCTCATC | -0.0723
106 | ACTCAATC | 0.0391
107 | GGATAGTA | 0.177
108 | ACGCGCGT | 0.17
109 | CACAAAAA | 0.131
110 | GTATGCAA | 0.0781
111 | CAGACGAA | 0.252
112 | TAAATGGA | -0.0213
113 | CGGGGGTC | -0.342
114 | AAATTCGG | 0.205
115 | GTCAGGCA | -0.108
116 | ATATATGA | 0.0746
117 | AGTATTTA | 0.0065
118 | ATCTGCTC | -0.0264
119 | ATGAAGTA | 0.0961
120 | GCGCTACC | -0.139
121 | CGATATAC | 0.113
122 | CAGGTCTA | -0.0487
123 | TATCGCGA | 0.252
124 | AGGACCCT | 0.369
125 | ACATATAA | 0.211

Row | Sequence | PBM E-score
126 | AAATCGCA | 0.158
127 | ACAGGGTC | 0.402
128 | ATACATAT | 0.235
129 | ACAGTTTA | -0.0808
130 | ACCTATAT | 0.236
131 | CGGCGCCG | 0.25
132 | AGCGACCA | -0.0183
133 | AGCGGCCT | -0.275
134 | CTATCTCC | 0.0511
135 | AATCAACA | 0.239
136 | CTTTAATA | 0.125
137 | ACAGAGGC | -0.172
138 | AAACCGCA | -0.0776
139 | TTAACTAA | 0.249
140 | AGTATTAA | 0.219
141 | ACCCCTAG | 0.153
142 | AGGGGTAC | 0.142
143 | AAGGGTCG | 0.132
144 | CGTAGGAA | -0.0744
145 | CTATCAAG | 0.0817
146 | ACCCTTAT | 0.28
147 | CTAAAAGA | -0.198
148 | ATAATCGG | 0.246
149 | ACGCGATA | 0.0412
150 | AAATATTG | 0.204

Row | Sequence | PBM E-score
151 | AATATAGT | 0.206
152 | ACAGCTTC | -0.102
153 | ATCTTGCG | -0.0421
154 | GCGAACAA | 0.322
155 | ACACTGCT | -0.0746
156 | GAACGCTC | -0.107
157 | CGAGTTAC | 0.215
158 | GATAGAGA | -0.0171
159 | CAGATGGC | -0.107
160 | CCCTGCGC | 0.1
161 | ACAACGGG | 0.243
162 | GACAAGGA | 0.0442
163 | AGTGGCTG | 0.126
164 | AGGGACCA | 0.35
165 | ATGAGACA | 0.0867
166 | AGTATGAT | 0.223
167 | GATATCGA | 0.0243
168 | ACCCTGCG | 0.254
169 | CTTGATAA | 0.147
170 | ATAATAAA | 0.224
171 | AACCGCGT | 0.0966
172 | ACAAGAAT | 0.0779
